# Only a selection was taken, and the strongest signals are over-represented in it overall.
# B1: AT1G15820(NC) (Arabidopsis thaliana) (protein)
# chain: MAMAVSGAVLSGLGSSFLTGGKRGATALASGVGDAIAPFSFGSLLGTQLLLMGWVESKRWVDFFNPDSQSVEWATPWSKTAENFANYTGDQGYPGGRFFDPLGLAGKNRDGVYEPDFEKLERLKLAEIKHSRLAMVAMLIFYFEAGQGKTPLGALGL
# Key:
# Assay in all cases: glycan array binding signal (z-score within array); higher = stronger binding
# Details in all cases: glycan notation: IUPAC condensed, linker removed
# Fuc(a1-2)Gal = biological target: Fuc(a1-2)Gal
# Summary of the method: (§1)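 Arrays were curated from the Consortium for Functional Glycomics database, 3228 in total, and kept only where the protein sequence was available. Binding is expressed as a within-array Z-score. This score was averaged across arrays of the same protein sequence at different concentrations or buffers and across linkers, and negative values can be read as non-binding.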
# [1] = biological target: Fuc(a1-2)Gal(b1-3)GlcNAc(b1-2)Man(a1-3)[Fuc(a1-2)Gal(b1-3)GlcNAc(b1-2)Man(a1-6)]Man(b1-4)GlcNAc(b1-4)[Fuc(a1-6)]GlcNAc
# Summary of the method: as §1
# [2] = biological target: Fuc(a1-2)Gal(b1-3)GlcNAc(b1-3)[Neu5Ac(a2-6)Gal(b1-4)GlcNAc(b1-6)]Gal(b1-4)Glc
# Summary of the method: as §1
# [3] = biological target: Fuc(a1-2)Gal(b1-3)GlcNAc6S
# Summary of the method: as §1
# [4] = biological target: Fuc(a1-2)Gal(b1-3)[Fuc(a1-4)]GlcNAc
# Summary of the method: as §1
# [5] = biological target: Fuc(a1-2)Gal(b1-4)GlcNAc(b1-2)Man
# Summary of the method: as §1
# [6] = biological target: Fuc(a1-2)Gal(b1-4)GlcNAc(b1-3)Gal(b1-4)GlcNAc(b1-3)Gal(b1-4)GlcNAc
# Summary of the method: as §1
# [7] = biological target: Fuc(a1-2)Gal(b1-4)[Fuc(a1-3)]GlcNAc(b1-2)[Fuc(a1-2)Gal(b1-4)[Fuc(a1-3)]GlcNAc(b1-4)]Man(a1-3)[Fuc(a1-2)Gal(b1-4)[Fuc(a1-3)]GlcNAc(b1-2)Man(a1-6)]Man(b1-4)GlcNAc(b1-4)GlcNAc
# Summary of the method: as §1
# [8] = biological target: Fuc(a1-2)[Gal(a1-3)]Gal(b1-3)GalNAc
# Summary of the method: as §1
# [9] = biological target: Fuc(a1-2)[Gal(a1-3)]Gal(b1-3)GlcNAc
# Summary of the method: as §1
# [10] = biological target: Fuc(a1-2)[Gal(a1-3)]Gal(b1-4)Glc
# Summary of the method: as §1
# [11] = biological target: Fuc(a1-2)[GalNAc(a1-3)]Gal(b1-4)GlcNAc(b1-6)GalNAc
# Summary of the method: as §1
# [12] = biological target: Fuc(a1-2)[GalNAc(a1-3)]Gal(b1-4)[Fuc(a1-3)]GlcNAc(b1-3)GalNAc
# Summary of the method: as §1
# [13] = biological target: Fuc(a1-3)[Gal3S(b1-4)]Glc
# Summary of the method: as §1
# Gal(a1-3)Gal(b1-4)GlcNAc = biological target: Gal(a1-3)Gal(b1-4)GlcNAc
# Summary of the method: as §1
# [14] = biological target: Gal(a1-3)[Gal(a1-4)]Gal(b1-4)GlcNAc
# Summary of the method: as §1
# [15] = biological target: Gal(b1-3)GalNAc(a1-3)[Fuc(a1-2)]Gal(b1-4)GlcNAc
# Summary of the method: as §1
# [16] = biological target: Gal(b1-3)GlcNAc(a1-6)Gal(b1-4)GlcNAc
# Summary of the method: as §1
# [17] = biological target: Gal(b1-3)GlcNAc(b1-3)Gal(b1-4)GlcNAc(b1-6)[Gal(b1-3)GlcNAc(b1-3)]Gal(b1-4)Glc
# Summary of the method: as §1
# [18] = biological target: Gal(b1-3)GlcNAc(b1-3)GalNAc
# Summary of the method: as §1
# [19] = biological target: Gal(b1-3)GlcNAc(b1-6)[Gal(b1-3)]GalNAc
# Summary of the method: as §1
# [20] = biological target: Gal(b1-3)[Fuc(a1-4)]GlcNAc(b1-2)Man
# Summary of the method: as §1
# [21] = biological target: Gal(b1-4)GlcNAc(b1-3)Gal(b1-4)Glc
# Summary of the method: as §1
# [22] = biological target: Gal(b1-4)GlcNAc(b1-3)Gal(b1-4)GlcNAc(b1-3)Gal(b1-4)GlcNAc(b1-3)Gal(b1-4)GlcNAc(b1-2)Man(a1-3)[Gal(b1-4)GlcNAc(b1-3)Gal(b1-4)GlcNAc(b1-3)Gal(b1-4)GlcNAc(b1-3)Gal(b1-4)GlcNAc(b1-2)Man(a1-6)]Man(b1-4)GlcNAc(b1-4)GlcNAc
# Summary of the method: as §1
# [23] = biological target: Gal(b1-4)GlcNAc(b1-3)Gal(b1-4)GlcNAc(b1-3)Gal(b1-4)GlcNAc(b1-3)Gal(b1-4)GlcNAc(b1-3)Gal(b1-4)GlcNAc(b1-2)Man(a1-3)[Gal(b1-4)GlcNAc(b1-3)Gal(b1-4)GlcNAc(b1-3)Gal(b1-4)GlcNAc(b1-3)Gal(b1-4)GlcNAc(b1-3)Gal(b1-4)GlcNAc(b1-2)Man(a1-6)]Man(b1-4)GlcNAc(b1-4)GlcNAc
# Summary of the method: as §1
binder,measurement,setting,value
B1,glycan array binding signal (z-score),Fuc(a1-2)Gal,4.29
same,glycan array binding signal (z-score),[1],3.01
same,glycan array binding signal (z-score),[2],-0.346
same,glycan array binding signal (z-score),[3],-0.5
same,glycan array binding signal (z-score),[4],-0.307
same,glycan array binding signal (z-score),[5],0.457
same,glycan array binding signal (z-score),[6],-0.439
same,glycan array binding signal (z-score),[7],-0.506
same,glycan array binding signal (z-score),[8],0.211
same,glycan array binding signal (z-score),[9],-0.395
same,glycan array binding signal (z-score),[10],-0.243
same,glycan array binding signal (z-score),[11],-0.49
same,glycan array binding signal (z-score),[12],4.75
same,glycan array binding signal (z-score),[13],-0.315
same,glycan array binding signal (z-score),Gal(a1-3)Gal(b1-4)GlcNAc,-0.211
same,glycan array binding signal (z-score),[14],4.55
same,glycan array binding signal (z-score),[15],-0.432
same,glycan array binding signal (z-score),[16],-0.36
same,glycan array binding signal (z-score),[17],5.77
same,glycan array binding signal (z-score),[18],-0.541
same,glycan array binding signal (z-score),[19],-0.208
same,glycan array binding signal (z-score),[20],-0.282
same,glycan array binding signal (z-score),[21],3.65
same,glycan array binding signal (z-score),[22],0.202
same,glycan array binding signal (z-score),[23],0.01

# Reference: the supplement of paper PMC8728848
